Assay results as given in the supplement of paper PMC10127200.
Where “and” joins values, the source holds several entries; their conditions need not be identical. Equal entries are not always repeated. Structures can show the parent of a compound that is named as a salt.

Tests used:
Assay in all cases: Euclidean distance of Cell Painting phenotypic profile (signed KS, 77 features) to DMSO centroid (dimensionless distance); 5 or 10 uM (library dependent); higher = stronger phenotypic change vs DMSO (phenoactivity)
Settings in all cases: 48 h
786-O = system: 786-O
In short: (§1)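 Harmony extracted 77 features from 20X confocal images (9 fields/well) of stained cells, scoring each as a signed Kolmogorov-Smirnov statistic against same-plate vehicle wells. The cells, five cancer lines and a healthy fibroblast line, had received library compounds for 48 h at 10 or 5 uM depending on library, with 0.1% DMSO final. Phenoactivity is the Euclidean distance from each plate-position-corrected, correlation-weighted, top-dose replicate-averaged profile to the median vehicle profile.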

A549 = system: A549
In short: as §1

DU145 = system: DU145
In short: as §1

FB = system: FB
In short: as §1

HEPG2 = system: HEPG2
In short: as §1

OVCAR4 = system: OVCAR4
In short: as §1

Row | SMILES | Euclidean distance (786-O) | Euclidean distance (A549) | Euclidean distance (DU145) | Euclidean distance (FB) | Euclidean distance (HEPG2) | Euclidean distance (OVCAR4)
1 | O=C(O)CCC(=O)OC[C@@H](NC(=O)C(Cl)Cl)[C@H](O)c1ccc([N+](=O)[O-])cc1 [Chloramphenicol sodium succinate] | 1.83 | 1.28 | 0.814 | 0.919 | 0.53 | 1.07
2 | CC(C[N+](C)(C)C)OC(N)=O (stereo not given) [Bethanechol chloride] | 1.22 | 0.995 | 0.866 | 0.979 | 1.03 | 0.949
3 | CNC[C@H](O)c1cccc(O)c1 [Phenylephrine HCl] | 1.46 | 0.809 | 0.788 | 1.34 | 0.549 | 0.844
4 | COc1cc(NC(C)CCCN)c2ncccc2c1 (stereo not given) [Primaquine Diphosphate] | 0.845 | 2.02 | 1.16 | 2.24 | 2.3 | 1.51
5 | C[C@@H]1COC(Nc2ccc3ncnc(Nc4ccc(OCc5nccs5)c(Cl)c4)c3c2)=N1 [Varlitinib] | 1.45 | 1.22 | 1.15 | 1.15 | 2.16 | 1.56
6 | Cc1c(O)c(=O)ccn1C [Deferiprone] | 1.58 | 0.809 | 1.07 | 1.18 | 0.561 | 0.947
7 | C[C@@H]1C[C@H]2[C@@H]3C[C@H](F)C4=CC(=O)C=C[C@]4(C)[C@@]3(F)[C@@H](O)C[C@]2(C)[C@@]1(O)C(=O)CO [Flumethasone] | 1.24 | 2.47 | 2.17 | 2.26 | 0.627 | 1.97
8 | Cc1nc(C)c(C)nc1C [Ligustrazine hydrochloride] | 0.557 | 0.605 | 0.684 | 0.693 | 0.523 | 0.693
9 | COc1ccc2c(O[C@@H]3C[C@H]4C(=O)N[C@]5(C(=O)NS(=O)(=O)C6CC6)C[C@H]5/C=C\CCCCN(C)C(=O)[C@@H]4C3)cc(-c3nc(C(C)C)cs3)nc2c1C [Simeprevir] | 1.38 | 2.3 | 1.29 | 0.939 | 0.799 | 1.23
10 | O=C(O)CCCCC(CCSCc1ccccc1)SCc1ccccc1 (stereo not given) | 0.848 | 0.928 | 1.09 | 0.687 | 0.938 | 0.821
11 | CC(=O)O[C@H]1CC[C@@]2(C)C(=CC[C@@H]3[C@@H]2CC[C@]2(C)C(c4cccnc4)=CC[C@@H]32)C1 [Abiraterone Acetate] | 1.52 | 1.19 | 0.94 | 0.94 | 0.44 | 0.818
12 | O=C(O)CCCC[C@@H]1SC[C@@H]2NC(=O)N[C@@H]21 [Biotin (Vitamin B7)] | 0.776 | 0.871 | 0.982 | 0.902 | 0.533 | 1.23
13 | O[C@@H](COc1cccc2ncccc12)CN1CCN(C2c3ccccc3[C@@H]3[C@H](c4ccccc42)C3(F)F)CC1 (stereo not given in full) | 1.12 | 1.33 | 0.754 | 0.764 | 0.675 | 1.43
14 | CC(C(=O)O)c1ccc(CC2CCCC2=O)cc1 (stereo not given) [Loxoprofen] | 1.12 | 0.954 | 0.808 | 1.12 | 0.384 | 0.794
15 | Cc1ccc2c(Cl)cc(Cl)c(O)c2n1 [Chlorquinaldol] | 2.59 | 2.3 | 1.54 | 2.53 | 2.09 | 2.94
16 | CC(=O)N1C[C@H](O)C[C@H]1C(=O)O [Oxaceprol] | 0.691 | 0.845 | 0.785 | 0.895 | 0.812 | 1.28
17 | CC(=O)Nc1nc(C)c(-c2ccc(Cl)c(S(=O)(=O)NCCO)c2)s1 | 0.94 | 1.48 | 1.62 | 2.98 | 0.945 | 1.12
18 | CC[C@H]1[C@@H](O)[C@@H]2[C@H](CC[C@]3(C)[C@@H]([C@H](C)CCC(=O)O)CC[C@@H]23)[C@@]2(C)CC[C@@H](O)C[C@@H]12 [Obeticholic Acid] | 0.797 | 0.614 | 0.878 | 0.944 | 0.851 | 0.844
19 | COc1ccc(-c2cc(=O)c3c(OC)c(OC)c(OC)c(OC)c3o2)cc1 [Tangeretin] | 0.981 | 1.05 | 1.17 | 0.742 | 0.656 | 1.06
20 | CNC(=O)c1cc(Oc2ccc(NC(=O)Nc3ccc(Cl)c(C(F)(F)F)c3)c(F)c2)ccn1 [Regorafenib Monohydrate] | 2.14 | 2.35 | 1.71 | 1.8 | 1.82 | 1.76
21 | COc1cc2nc(N3CCCN(C)CC3)nc(NC3CCN(Cc4ccccc4)CC3)c2cc1OC | 4.16 | 3.99 | 3.51 | 4.73 | 4.64 | 3.6
22 | Cc1c(Cn2c(C)nc3c(C(=O)O)cc(N4CCOCC4)cc32)cccc1C(F)(F)F | 2.39 | 1.14 | 1.28 | 1.21 | 0.982 | 1.33
23 | Cc1nccn1CCC(C(N)=O)(c1ccccc1)c1ccccc1 [Imidafenacin] | 0.703 | 1.19 | 1.34 | 1.02 | 0.727 | 1.42

Row | SMILES | Euclidean distance (786-O) | Euclidean distance (A549) | Euclidean distance (DU145) | Euclidean distance (FB) | Euclidean distance (HEPG2) | Euclidean distance (OVCAR4)
24 | CCOc1nc2cccc(C(=O)O)c2n1Cc1ccc(-c2ccccc2-c2noc(=O)[nH]2)cc1 [Azilsartan] | 0.834 | 0.784 | 0.835 | 0.563 | 0.88 | 0.784
25 | CC(N)C12CC3CC(CC(C3)C1)C2 (stereo not given) [Rimantadine] | 0.735 | 0.64 | 0.671 | 1.35 | 0.621 | 1.37
26 | CC(=O)NO [Acetohydroxamic acid] | 1.37 | 1.28 | 0.954 | 1.17 | 0.648 | 0.776
27 | C[C@@H](O)[C@H]1C(=O)N2C(C(=O)O)=C(S[C@@H]3CN[C@H](CNS(N)(=O)=O)C3)[C@H](C)[C@H]12 [Doripenem] | 0.636 | 0.801 | 0.812 | 1.15 | 0.434 | 1.45
28 | CN(Cc1cc(Br)cc(Br)c1N)C1CCCCC1 [Bromhexine] | 0.96 | 1.02 | 0.619 | 0.847 | 0.566 | 1.03
29 | CC[C@H]1OC(=O)[C@H](C)[C@@H](O[C@H]2C[C@@](C)(OC)[C@@H](O)[C@H](C)O2)[C@H](C)[C@@H](O[C@@H]2O[C@H](C)C[C@H](N(C)C)[C@H]2O)[C@](C)(O)C[C@@H](C)[C@@H]2N[C@@H](COCCOC)O[C@H]([C@H]2C)[C@]1(C)O [Dirithromycin] | 0.963 | 1.37 | 0.758 | 1.06 | 1.27 | 1.41
30 | OC1CN(CCCOCCc2ccc3sccc3c2)C1 [Edonerpic maleate] | 0.947 | 0.582 | 0.87 | 1.18 | 0.525 | 0.97
31 | Cn1nc(C(C)(C)C)cc1C(=O)N[C@@H](Cc1cccc(Cl)c1)C(=O)NCC#N [Cathepsin Inhibitor 1] | 1.97 | 2.28 | 2.22 | 1.9 | 1.43 | 1.92
32 | COc1cc2ncnc(Nc3ccc(F)c(Cl)c3)c2cc1OCCCN1CCOCC1 [Gefitinib (ZD1839)] | 2.03 | 2.48 | 2.47 | 1.24 | 1.6 | 1.64
33 | Cc1ccc(NC(=O)c2ccc(CN3CCN(C)CC3)cc2)cc1Nc1nc(-c2cccnc2)cs1 [Masitinib (AB1010)] | 2.6 | 2.76 | 2.65 | 3.16 | 2.4 | 2.08
34 | CC#CC(=O)N1CC[C@@H](n2c(=O)n(-c3ccc(Oc4ccccc4)cc3)c3c(N)ncnc32)C1 [ONO-4059 (GS-4059) hydrochloride] | 1.09 | 0.871 | 1.8 | 1.99 | 0.863 | 0.627
35 | NC(=O)c1cccc2cn(-c3ccc([C@@H]4CCCNC4)cc3)nc12 [Niraparib (MK-4827) tosylate] | 2.41 | 2.21 | 1.59 | 2.49 | 2.86 | 1.92
36 | CC[C@H](c1ccc(O)cc1)[C@@H](CC)c1ccc(O)cc1 [Hexestrol] | 1.62 | 1.07 | 0.97 | 0.95 | 0.662 | 1.06
37 | CO[C@H]1C[C@H](O[C@@H]2/C(C)=C/C[C@@H]3C[C@@H](C[C@]4(CC[C@H](C)[C@@H](C5CCCCC5)O4)O3)OC(=O)[C@@H]3C=C(C)/C(=N/O)[C@H]4OC/C(=C\C=C\[C@@H]2C)[C@]43O)O[C@@H](C)[C@@H]1O [Selamectin] | 1.94 | 3.16 | 6.67 | 1.24 | 0.681 | 1.04
38 | COc1ccc(C2OCC3C(c4cc(OC)c(OC)c(OC)c4)OCC23)cc1OC (stereo not given) [Magnolin] | 0.904 | 0.78 | 1.05 | 1.02 | 0.56 | 0.966
39 | Oc1cc(O)c2c(c1)OC(c1ccc(O)c(O)c1)C(O)C2 (single isomer, unassigned; (+)) [(+)-Catechin] | 0.785 | 0.904 | 0.506 | 0.842 | 0.247 | 0.849
40 | CN(c1ncccc1CNc1nc(Nc2ccc3c(c2)CC(=O)N3)ncc1C(F)(F)F)S(C)(=O)=O | 1.25 and 2.75 | 3.05 and 1.62 | 2.34 and 1.3 | 3.61 and 1.66 | 2.58 and 1.31 | 3.25 and 1.45
41 | CCS(=O)(=O)CCn1c([N+](=O)[O-])cnc1C [Tinidazole] | 0.626 | 0.68 | 0.693 | 0.579 | 0.533 | 1.48
42 | O=c1c(O)c(-c2cc(O)c(O)c(O)c2)oc2cc(O)cc(O)c12 [Myricetin] | 0.872 | 2.24 | 2.15 | 1.76 | 1.1 | 2.1
43 | O=C(/C=C/c1ccccc1)NC(NC(=S)Nc1cccc2cccnc12)C(Cl)(Cl)Cl (stereo not given) [Salubrinal] | 0.979 | 1.28 | 1 | 1.21 | 1.04 | 1.28
44 | FC(F)(F)C(Cl)Br (stereo not given) [Halothane] | 0.835 | 0.628 | 0.788 | 1 | 0.854 | 1.59
45 | Cc1cnc(C(=O)N[C@H]2CCCCC/C=C\[C@@H]3C[C@@]3(C(=O)NS(=O)(=O)C3CC3)NC(=O)[C@@H]3C[C@@H](Oc4nc5ccccc5c5ccccc45)CN3C2=O)cn1 [Paritaprevir (ABT-450)] | 1.48 | 1.53 | 1.52 | 1.17 | 0.513 | 1.39
